Measurements: ChEMBL document CHEMBL4513216, “Probing the Open Global Health Chemical Diversity Library for Multistage-Active Starting Points for Next-Generation Antimalarials” (ACS Infect Dis, 2020)
Screen size: about 68,000 compounds; about 2,700 (4%) showed an effect of 50% or more. This excerpt belongs to a sample that is enriched for strong results.

These molecules were tested on Plasmodium berghei (assay: Screen against P. berghei liver stage (PbLuc), transformed with Luciferase, at 2uM). Settings: tested at 2 uM.
Assay type: functional, HepG2
With Cc1nnc(CN(C)Cc2ccc(C(=O)Nc3sccc3C#N)cc2)o1 the INHIBITION was 33.9%.
In the case of CC(C(=O)NCc1ccc(N2CCNC(=O)C2)cc1)c1cccs1 (centres undefined), the INHIBITION is reported as -25.44%.
Work on Cc1ccc(-c2cnn(CC(=O)NC(C)C)c2)cc1 yielded an INHIBITION of 72.31%.
Cc1cc(C2CCNCC2)nc(-c2ccsc2)n1 was tested, and the INHIBITION was 24.98%.
Molecule Cn1ccc2c(C(=O)N3CCN(C(=O)C4CCCC4)CC3)cccc21 has an INHIBITION of 16.64%.
Molecule Cc1nc(-c2nnc[nH]2)sc1C(=O)N1CCCC1c1ccsc1 (centres undefined) has an INHIBITION of -26.81%.
For Cc1nc(COc2ccc(CNCCn3cccn3)cc2)cs1, the INHIBITION was 12.01%.
In the case of CCN1CC(COC(=O)c2ccc(N(C)C)cc2F)CC1=O (centres undefined), the INHIBITION is reported as -3.43%.
Work on COc1cccc2c1CCC2NC(=O)NCc1csc(N(C)C)n1 (centres undefined) yielded an INHIBITION of -57.02%.
O=C(NC1CCCC1)N1CC[C@H]2[C@H]1CCN2c1nncs1 showed an INHIBITION of 49.25%.
CCCS(=O)(=O)NC(=O)c1ccc(-n2nc(C)cc2C)cc1 was tested, and the INHIBITION was 59.04%.
CSc1ccccc1CN1C[C@@H]2CC[C@H]1CN(Cc1[nH]cnc1C)C2 gave an INHIBITION of 8.26%.
In the case of CCc1cc(=O)n(CC(=O)NCC2CCCO2)c(-c2cccc(F)c2)n1 (centres undefined), the INHIBITION is reported as 23.65%.
In the case of Cn1ccnc1CN1CCN(CC(=O)NCc2ccccc2F)CC1, the INHIBITION is reported as 26.09%.
COc1cc(C)c(S(=O)(=O)CC(=O)N(C)C(C)C)cc1OC gave an INHIBITION of 10.72%.
In the case of Cc1ccc(NC(=O)C2=CN=S=N2)cc1, the INHIBITION is reported as 25.51%.
For O=C(c1cccc(-n2cnnc2)c1)N1C[C@@H](O)[C@H](N2CCOCC2)C1, the INHIBITION was -8.04%.
For COc1ccccc1C(C)(C)NC(=O)c1ccc(F)c(NC(C)=O)c1, the INHIBITION was 38.49%.
c1cc(CN2CCC3(CCOCC3COCC3CC3)CC2)co1 (centres undefined) gave an INHIBITION of 39.18%.
Molecule CC(C)COC[C@H]1CC[C@H]2[C@H](CCN2C(=O)c2ccncc2F)O1 has an INHIBITION of 55.49%.
In the case of CCN1CCCC1CN(Cc1cc[nH]n1)CC1CCN(CCOC)CC1 (centres undefined), the INHIBITION is reported as 18.63%.
With CNC(=O)c1cccnc1NCCOc1ccc(CC#N)cc1 the INHIBITION was 54.29%.
In the case of CCc1nnc2n1CCN(Cc1csc(-c3cnn(C)c3)n1)C2, the INHIBITION is reported as -4.69%.
With CCN(Cc1cnn(C)c1)C[C@H]1CC[C@@H](Cc2ccc(C)nc2)O1 the INHIBITION was 55.84%.
With CCCc1n[nH]c(C2CN(C(=O)c3cc(F)ccc3OC)CCO2)n1 (centres undefined) the INHIBITION was -29.94%.
O=C(c1cscn1)N1C[C@H]2CCCC(OCc3cccnc3)[C@H]2C1 (some centres undefined) gave an INHIBITION of -16.41%.
Work on Cc1cccc(=O)n1CCC(=O)N1CC[C@](C)(O)[C@H](C)C1 yielded an INHIBITION of -4.52%.
For COCC1CN(CC2CC2)Cc2ncn(CC3CC3)c21 (centres undefined), the INHIBITION was -21.31%.
Cc1cc(N2CCCC(O)(CN(C)C)CC2)nc(-c2ccccc2)n1 (centres undefined) was tested, and the INHIBITION was 1.06%.
CCn1nc(C)c(NC(=O)CN2CCC(c3ccccc3Cl)C2)c1C (centres undefined) gave an INHIBITION of 50.9%.
Molecule N#Cc1ccc(CN2CCCN(C(=O)CCn3cncn3)CC2)cc1 has an INHIBITION of 12.43%.
Molecule CCN(CC)c1ccc(NS(=O)(=O)c2cnn(C(C)C)c2)cn1 has an INHIBITION of 3.17%.
Molecule CS(=O)(=O)c1ccc(C(=O)N2CCCC(n3cncn3)C2)o1 (centres undefined) has an INHIBITION of -15.41%.
For Cc1nn(C)c(Oc2ccc(Cl)cc2)c1CN1CCC(CN)C1 (centres undefined), the INHIBITION was 64.9%.
Work on Cc1cc(C)nc(NC(C)Cc2cnccn2)n1 (centres undefined) yielded an INHIBITION of 4.42%.
Cc1nn(C)cc1Cn1c(=O)cnc2ccccc21 showed an INHIBITION of 2.82%.
O=c1[nH]cnc2c1CCN(S(=O)(=O)c1ccc(Cl)cc1)C2 showed an INHIBITION of 5.1%.
Molecule CC(C)N1CCC(CNCc2c[nH]nc2C(C)(C)C)C1 (centres undefined) has an INHIBITION of 66.97%.
Molecule Cc1cc(CN2C[C@@H]3COC[C@]3(c3nnc(C)o3)C2)no1 has an INHIBITION of -83.05%.
For Cc1cc(C(=O)N2CCCCC2c2nc3cc(F)ccc3[nH]2)no1 (centres undefined), the INHIBITION was 33.92%.
Work on CCn1ncc2c1C(COC)N(C(=O)c1cccs1)CC2 (centres undefined) yielded an INHIBITION of -23.14%.
In the case of Cc1ccc(CNCC2Cn3nnc(-c4cccc(F)c4)c3CO2)o1 (centres undefined), the INHIBITION is reported as -17.26%.
CCOC(=O)COC1CCN(C(C)=O)CC(=O)N(C)c2ccccc21 (centres undefined) was tested, and the INHIBITION was 19.99%.
CN(C)Cc1cnc2n1CCN(C(=O)NC1CCCC1)CC2 was tested, and the INHIBITION was 16.03%.
Work on CN(C)C(=O)[C@@H]1C[C@@H]2CCN(Cc3ccncc3)C[C@@H]2O1 yielded an INHIBITION of 37.6%.
COCCN1C[C@H]2[C@@H](C1)N(C(=O)COc1ccccc1)CC[C@H]2OC gave an INHIBITION of -75.33%.
Cn1cccc1C(=O)NC(C)(C(N)=O)c1cccc(C(F)(F)F)c1 (centres undefined) showed an INHIBITION of -23.95%.
Molecule CC(C)(C)C(=O)NCCNCc1ccc(Cl)c2cccnc12 has an INHIBITION of -53.16%.
For O=C(NCc1cccnc1)c1nc2c(s1)CCCN2C(=O)C1CC1, the INHIBITION was 26.76%.
O=C([C@H]1C[C@H]2OCC[C@H]2N(CCc2ccccc2)C1)N1CCCCO1 showed an INHIBITION of -10.8%.
Molecule O=C(C1CCC1)N1CCC2(CCNCC2)C1 has an INHIBITION of 2.94%.
CC(=O)N(C)c1nc(CN2CCN(c3nccs3)CC2)cs1 was tested, and the INHIBITION was -20.95%.
With CCC[C@@H]1CN(c2ncnc3sccc23)C[C@H]1C(=O)O the INHIBITION was 51.48%.
With CC(C)=CCCN1CCN(C)C2(CCC(=O)N(C)CC2)C1 (centres undefined) the INHIBITION was 77.56%.
Molecule CCN(CCNC(=O)C1CCCN(C(C)=O)C1)c1ccccc1C (centres undefined) has an INHIBITION of 56.33%.
Molecule CCOCC(=O)N1C[C@H]2CC[C@@H](C1)N(Cc1ccccn1)C2=O has an INHIBITION of 37.77%.
With Cc1nc(-c2ccncc2)ncc1C(C)NC(=O)CN1CCCC1=O (centres undefined) the INHIBITION was 28.62%.
O=C1CCC(c2nc(C3CCNCC3)no2)N1 (centres undefined) gave an INHIBITION of -6.77%.
CN1[C@@H](C(=O)NCC2CC2)C[C@H]2CN(Cc3cccc(C#N)c3)C[C@H]21 gave an INHIBITION of 36.99%.
CCNC(c1ccc(F)cc1)c1cccnc1 (centres undefined) showed an INHIBITION of -49.8%.
Work on CC(=O)NCCC1CCCCN1S(=O)(=O)c1cccc(Cl)c1 (centres undefined) yielded an INHIBITION of -12.13%.
CN1C(=O)CCC12CCC(NCc1ccsc1)CC2 (centres undefined) was tested, and the INHIBITION was 51.81%.
In the case of CCN(Cc1cnn(C)c1)C[C@H]1CC[C@@H](Cc2ccc(OC)nc2)O1, the INHIBITION is reported as -6.22%.
CC(Nc1ncnc2c1CCNC2)c1ccc2c(c1)CCCC2 (centres undefined) was tested, and the INHIBITION was 48.21%.
